Several values for one entry are separate records, joined by “and”; a condition that tells them apart may be missing. Equal values may be shown once. Inconclusive results are not listed. Activity calls are given as the source filed them.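 Rule for the calls, unless noted: active = normalized viability below 100% at a tested concentration; inactive = the rest.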

Assay [1] can be described thus: growth inhibition of DIPG glioma cells, dose response, cell-based, JHH-DIPG-1, MIPE4.0, CellTiter-Glo, qHTS (AID 1347062; cut-off not given, nearly all actives have AC50 up to about 27 µM;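 for AC50: cells exposed to compound for two days before readout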). The note with it: JHH-DIPG-1 viability, CellTiter-Glo ATP luminescence.
Assay [2] can be described thus: growth inhibition of DIPG glioma cells, dose response, cell-based, SU-DIPG-IV, MIPE4.0, CellTiter-Glo, qHTS (AID 1347063; cut-off not given, nearly all actives have AC50 up to about 30 µM;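 note: compound exposure lasted 48 hours before the viability readout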). Conditions: SU-DIPG-IV viability, CellTiter-Glo ATP luminescence.
The nature of assay [3]: SU-DIPG-VI glioma cell viability, MIPE4.0 library, CellTiter-Glo luminescence, qHTS (AID 1347066; cut-off not given, nearly all actives have AC50 up to about 30 µM;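 note: cells exposed to compound for 48 hours before readout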). The note with it: CellTiter-Glo ATP luminescence.
The nature of assay [4]: sensitizers of A549 cells to miR-34 induction, primary screen, imaging, A549 dox-inducible miR-34, nuclei and caspase counts (AID 1347080;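 active = compounds whose cell count with miR-34 switched on is under 0.7 times the count with it off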). Conditions: A549 miR-34 inducible, Hoechst nuclei count, 48 h.
Assay [5] in a line: survival rescue of mitochondrial mutant cells in low glucose, primary screen, MELAS cybrids, Rieske KO mouse fibroblasts, CellTiter-Glo (AID 1508586;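 active = mean z-score across replicates of 1.96 or higher in either the MELAS or the Rieske mutant cell line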;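 note: z relative to plate mean and SD of compound and empty wells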).
Assay [6] is described as follows: JHH-DIPG-1 glioma cell viability, MIPE5.0 library, CellTiter-Glo luminescence, qHTS (AID 1347067; cut-off not given, nearly all actives have AC50 up to about 26 µM;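 note: cells exposed to compound for 48 hours before readout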). The note with it: JHH-DIPG-1 glioma viability, CellTiter-Glo ATP luminescence.
The nature of assay [7]: SU-DIPG-XXV glioma cell viability, MIPE5.0 library, qHTS (AID 1347068; cut-off not given, nearly all actives have IC50 up to about 30 µM;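 for IC50: cells exposed to compound for 48 hours before viability readout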).
A short description of assay [8]: ovarian cancer cell viability with rucaparib, profiling panel, oncology-focused library, rucaparib conditional (AID 1508598). Conditions: patient-derived ovarian cancer cells, CellTiter-Glo viability, 144 h, stronger effect = lower value.
Assay [9] can be described thus: growth inhibition of DIPG glioma cells, dose response, cell-based, SU-DIPG-XIII, MIPE5.0, CellTiter-Glo, qHTS (AID 1347064; cut-off not given, nearly all actives have AC50 up to about 23 µM;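 for AC50: cells exposed to compound for 48 hours before the viability read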). The note with it: SU-DIPG-XIII viability, CellTiter-Glo ATP luminescence.
Setting [10] is: stronger effect = lower value, cell number ratio, induced over uninduced.
The mark [11] stands for this setting: measured here: relative caspase fold change +Dox/-Dox.
Setting [12] is: measured here: total cells with miR-34 induction, stronger effect = lower value.
The mark [13] stands for this setting: measured here: total cells without miR-34 induction.
[14] abbreviates: MELAS cybrid survival, CellTiter-Glo 48 h, stronger effect = higher value.
Where [15] appears, read: Rieske KO mouse fibroblast survival, CellTiter-Glo 72 h.

Turning to `NC[C@@H]1O[C@H](O[C@H]2[C@@H](O)[C@H](O[C@@H]3[C@@H](O)[C@H](N)C[C@H](N)[C@H]3O[C@H]3O[C@H](CN)[C@@H](O)[C@H](O)[C@H]3N)O[C@@H]2CO)[C@H](N)[C@@H](O)[C@@H]1O`, the result in assay [1], in assay [2] and in assay [3] was inactive. In addition, the fold change in [4] (setting [10]) was 0.891 (inactive) and 0.964 (inactive); in assay [4] (setting [11]), 0.356 and 1.26. The cell count in [4] (setting [12]) was 8260 and 10600; in assay [4] (setting [13]), 9270 and 11000. The z-score is -0.364 (inactive) and -0.26 (inactive) in [5] (setting [14]); -0.155 and -1.25 in [5] (setting [15]).
For `COc1cc(Cl)cn2c(-c3cccc(NC4CNC4)n3)cnc12`, the molecule was classed as inactive in [1] and in assay [3].
As to `CCOc1cc(N2CCC(O)CC2)ccc1Nc1ncc2c(n1)N(C)c1ccccc1C(=O)N2C`, the figures for the AC50 in [1] and in [6] were 7.43 µM (active) and 20.9 µM (active), respectively. Besides, the molecule was called inactive in assay [3]. Besides, the concentration for half-maximal inhibition (IC50) in [7] was 18.6 µM (active). For the same molecule, the fold change in assay [4] (setting [10]) is 0.886 (inactive); in assay [4] (setting [11]), 0.548. The cell count in assay [4] (setting [12]) turned out to be 6240; in assay [4] (setting [13]) it was 7040. Also, the z-score in assay [5] (setting [14]) is -0.56 (inactive); in assay [5] (setting [15]) it was -1.56. Besides, the viability in [8] (at 0.000305 µM, OCI-C5x cells, with rucaparib 10 µM, 100% = cells with rucaparib alone) was 123% (inactive); in assay [8] (at 0.000305 µM, OCI-C5x cells, without rucaparib) it was 120% (inactive); in assay [8] (at 0.000305 µM, OCI-P5x cells, with rucaparib 20 µM, 100% = cells with rucaparib alone), 94.3% (active); in [8] (at 0.000305 µM, OCI-P5x cells, without rucaparib), 101% (inactive); in [8] (at 0.00122 µM, OCI-C5x cells, with rucaparib 10 µM, 100% = cells with rucaparib alone), 122% (inactive); in assay [8] (at 0.00122 µM, OCI-C5x cells, without rucaparib), 109% (inactive). Moreover, the viability in assay [8] (at 0.00122 µM, OCI-P5x cells, with rucaparib 20 µM, 100% = cells with rucaparib alone) is 99.4% (active); in assay [8] (at 0.00122 µM, OCI-P5x cells, without rucaparib), 105% (inactive); in [8] (at 0.00488 µM, OCI-C5x cells, with rucaparib 10 µM, 100% = cells with rucaparib alone) it was 119% (inactive); in [8] (at 0.00488 µM, OCI-C5x cells, without rucaparib) it was 112% (inactive); in assay [8] (at 0.00488 µM, OCI-P5x cells, with rucaparib 20 µM, 100% = cells with rucaparib alone), 91.8% (active); in assay [8] (at 0.00488 µM, OCI-P5x cells, without rucaparib), 102% (inactive). Besides, the viability was 124% (inactive) in assay [8] (at 0.0195 µM, OCI-C5x cells, with rucaparib 10 µM, 100% = cells with rucaparib alone); 117% (inactive) in assay [8] (at 0.0195 µM, OCI-C5x cells, without rucaparib); 94% (active) in assay [8] (at 0.0195 µM, OCI-P5x cells, with rucaparib 20 µM, 100% = cells with rucaparib alone); 99.5% (active) in assay [8] (at 0.0195 µM, OCI-P5x cells, without rucaparib); 131% (inactive) in assay [8] (at 0.0781 µM, OCI-C5x cells, with rucaparib 10 µM, 100% = cells with rucaparib alone); 124% (inactive) in assay [8] (at 0.0781 µM, OCI-C5x cells, without rucaparib). In addition, the viability was 96.6% (active) in assay [8] (at 0.0781 µM, OCI-P5x cells, with rucaparib 20 µM, 100% = cells with rucaparib alone); 108% (inactive) in [8] (at 0.0781 µM, OCI-P5x cells, without rucaparib); 109% (inactive) in assay [8] (at 0.313 µM, OCI-C5x cells, with rucaparib 10 µM, 100% = cells with rucaparib alone); 131% (inactive) in [8] (at 0.313 µM, OCI-C5x cells, without rucaparib); 88.3% (active) in assay [8] (at 0.313 µM, OCI-P5x cells, with rucaparib 20 µM, 100% = cells with rucaparib alone); 95.6% (active) in [8] (at 0.313 µM, OCI-P5x cells, without rucaparib). The viability in assay [8] (at 1.25 µM, OCI-C5x cells, with rucaparib 10 µM, 100% = cells with rucaparib alone) was 101% (inactive); in assay [8] (at 1.25 µM, OCI-C5x cells, without rucaparib), 121% (inactive); in assay [8] (at 1.25 µM, OCI-P5x cells, with rucaparib 20 µM, 100% = cells with rucaparib alone) it was 84.7% (active); in assay [8] (at 1.25 µM, OCI-P5x cells, without rucaparib), 90.7% (active); in assay [8] (at 5 µM, OCI-C5x cells, with rucaparib 10 µM, 100% = cells with rucaparib alone), 85.7% (active); in assay [8] (at 5 µM, OCI-C5x cells, without rucaparib) it was 119% (inactive). The viability in assay [8] (at 5 µM, OCI-P5x cells, with rucaparib 20 µM, 100% = cells with rucaparib alone) is 35.5% (active); in assay [8] (at 5 µM, OCI-P5x cells, without rucaparib) it was 75.3% (active).
For `COc1cc2c(cc1Cc1cccc(Cl)c1F)c(=O)c(C(=O)O)cn2[C@H](CO)C(C)C`, in [1], the call was inactive. In addition, the values for the half-maximal activity concentration (AC50) in assay [3] and in [6] were 20.9 µM (active) and 26.3 µM (active), respectively.
For `C=CC(=O)Nc1cccc(Nc2nc(NC3CCC(N(C)C)CC3)nc3c2ncn3C(C)C)c1` (centres undefined), the concentration at half-maximal activity (AC50) in assay [1] was 0.187 µM (active); in assay [2], 0.0235 µM (active).
Regarding `C=CC(=O)Nc1cc(NC(=O)c2ccc(C)c(NC(=O)c3ccno3)c2)cc(C(F)(F)F)c1`, the half-maximal activity concentration (AC50) was 16.6 µM (active) in assay [1], 18.7 µM (active) in assay [2] and 16.6 µM (active) in assay [3].
Consider `Fc1ccc(CNc2ncnc3ccc(F)cc23)cc1`, for which the call in [1], in assay [9] and in assay [7] was inactive.
As for `c1ccc(CNc2nc(N3CCOc4ccccc43)nc3c2CCCC3)cc1`, in assay [1], the outcome was inactive. In assay [9], the AC50 is 16.6 µM (active).
For `CN[C@@H]1[C@@H](O)[C@@H](O[C@@H]2[C@@H](O)[C@H](O[C@H]3O[C@H](CN)[C@@H](O)[C@H](O)[C@H]3O)[C@@H](N)C[C@H]2NC(=O)[C@@H](O)CN)OC[C@]1(C)O`, the molecule was called inactive in assay [1], in assay [2] and in assay [3].

For the origin of these results see PubChem BioAssay.
